# Test results: PubChem BioAssay (NCATS)
# “And” between values parts separate entries of the source, which are not always exact repeats. Equal entries are not always repeated. Values without a mark were called inactive. Inconclusive results are not listed. Where a call stands in place of a potency, no number is given. The source made the active and inactive calls. Unless noted, the call rests on the fitted dose curve; in most records, active means well fitted curve in the direction sought with a large enough effect; inconclusive means small, poorly fitted or top-dose-only effect, or another doubt; inactive means no such curve, though single readings can be large; an effect the other way counts as inactive or inconclusive.
# Tests used:
# [1] = qHTS for Activators of Parkin Expression: LOPAC Validation Assay (FLuc Reporter) (AID 720573)
# In short: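 Neuronal cell line stably expressing FLuc/NLuc coincidence reporter under the Parkin promoter, 1,500 cells/well, dosed 24 h after seeding in 7-point series for 24 h at 37 C. FLuc luminescence read; normalized to DMSO and positive control (100%).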
# [2] = target: T1, Hexokinase-4 (Homo sapiens) + Glucokinase regulatory protein (Homo sapiens) (UniProt P35557+Q14397); assay: qHTS assay for inhibitors of recombinant human GCK-GKRP interaction: Diaphorase-coupled assay (AID 743205)
# T1 sequence (P35557 whole entry, looked up): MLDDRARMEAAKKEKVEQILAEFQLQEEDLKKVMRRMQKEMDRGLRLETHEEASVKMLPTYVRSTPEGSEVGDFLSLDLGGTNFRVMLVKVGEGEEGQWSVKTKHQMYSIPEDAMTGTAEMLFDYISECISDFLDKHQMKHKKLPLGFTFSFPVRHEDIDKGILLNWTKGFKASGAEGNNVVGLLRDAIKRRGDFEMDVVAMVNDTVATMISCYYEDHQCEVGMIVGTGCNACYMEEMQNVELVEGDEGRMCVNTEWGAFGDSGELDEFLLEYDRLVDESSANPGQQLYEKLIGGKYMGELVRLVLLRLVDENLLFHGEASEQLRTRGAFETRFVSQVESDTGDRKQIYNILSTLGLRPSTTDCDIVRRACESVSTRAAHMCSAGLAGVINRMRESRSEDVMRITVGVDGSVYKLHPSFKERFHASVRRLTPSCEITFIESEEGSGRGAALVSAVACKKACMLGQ
# T1 sequence (Q14397 whole entry, looked up): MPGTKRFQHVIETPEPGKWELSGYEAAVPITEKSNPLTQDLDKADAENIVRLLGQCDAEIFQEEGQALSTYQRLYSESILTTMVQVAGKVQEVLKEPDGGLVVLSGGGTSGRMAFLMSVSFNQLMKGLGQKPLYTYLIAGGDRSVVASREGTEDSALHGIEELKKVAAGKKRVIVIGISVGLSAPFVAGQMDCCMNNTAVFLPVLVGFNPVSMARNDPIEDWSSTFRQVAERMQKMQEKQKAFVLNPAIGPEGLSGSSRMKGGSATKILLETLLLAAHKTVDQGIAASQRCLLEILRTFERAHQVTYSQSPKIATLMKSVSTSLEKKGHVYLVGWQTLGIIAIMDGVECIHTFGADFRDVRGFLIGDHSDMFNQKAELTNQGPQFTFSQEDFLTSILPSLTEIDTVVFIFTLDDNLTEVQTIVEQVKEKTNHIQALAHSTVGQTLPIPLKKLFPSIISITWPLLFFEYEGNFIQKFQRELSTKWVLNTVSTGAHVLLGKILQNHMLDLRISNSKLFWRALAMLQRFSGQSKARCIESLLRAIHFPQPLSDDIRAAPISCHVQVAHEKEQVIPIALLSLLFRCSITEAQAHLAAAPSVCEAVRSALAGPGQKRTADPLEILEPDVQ
# In short: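 Compounds pre-incubated 20 min with substrate, then 10 nM GST-GCK with 10 nM FLAG-GKRP added. GCK activity coupled via G6PDH and diaphorase to resorufin (5 mM glucose, 0.4 mM ATP, 0.15 mM NADP+, pH 7.6), read kinetically over 30 minutes at Ex 525/Em 590 nm.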
# [3] = target: T1, Hexokinase-4 (Homo sapiens) + Glucokinase regulatory protein (Homo sapiens); assay: qHTS assay for inhibitors of recombinant human GCK-GKRP interaction: ADP-Glo assay (AID 743206)
# In short: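 GST-GCK and FLAG-GKRP (15 nM each in the dispensed mix, with 2 uM S6P) react with 0.4 mM ATP and 5 mM glucose (final) in Hepes pH 7.6 for 60 min at room temperature. ADP is measured by ADP-Glo luminescence.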
# [4] = target: T1, Hexokinase-4 (Homo sapiens) + Glucokinase regulatory protein (Homo sapiens); assay: qHTS assay for inhibitors of recombinant human GCK-GKRP interaction: HTRF assay (AID 743207)
# In short: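 HTRF binding of 5 nM GST-GCK and 5 nM FLAG-GKRP with 2 uM S6P in pH 7.1 Hepes buffer (MgCl2, KCl, DTT, Tween 20, BSA). Anti-FLAG XL665 and anti-GST donor added, 60 min at room temperature; 665/615 nm read, normalized to with- and without-GCK controls.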
# [5] = qHTS Assay for Identifying Gametocytocidal Compounds (AID 743244); further: potency means the concentration at half of the fitted maximal effect;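 on max response: actives lower the fluorescent signal which means gametocytes are killed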; settings: P. falciparum 3D7 stage III-V gametocytes, alamarBlue, 72 h; max response: stronger effect = lower value
# In short: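 A resazurin-based viability read-out was applied to mature P. falciparum gametocytes: 72 h compound treatment, then 24 h dye incubation, with falling fluorescence signalling gametocytocidal effect.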
# [6] = qHTS assay for small molecule agonists of the antioxidant response element (ARE) signaling pathway measured by Nrf2-dependant transcriptional activity (AID 720636; active means well fitted curve in the direction sought with a large enough effect in the repeat runs; an effect the other way counts as inactive or inconclusive;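 further: HepG2 cells with an ARE-driven luciferase reporter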)
# In short: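 ONE-Glo luminescence, read 30 min after reagent addition at room temperature, reflected ARE reporter activity in HepG2 cells that had been incubated with compound for 16 hr at 37 C in 1% dialyzed FBS.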
# [7] = qHTS assay for small molecule agonists of the antioxidant response element (ARE) signaling pathway measured by Nrf2-dependant transcriptional activity - cell viability counter screen (AID 720653; active means well fitted curve in the direction sought with a large enough effect in the repeat runs; an effect the other way counts as inactive or inconclusive); settings: ARE-bla HepG2 viability, CellTiter-Glo ATP luminescence, 16 h; max response: stronger effect = lower value
# In short: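 Cytotoxicity counter screen: intracellular ATP quantified by CellTiter-Glo luminescence in the same ARE-bla HepG2 plates, after 16 h compound exposure and a 2 h beta-lactamase substrate step.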
# [8] = qHTS assay for cell viability of the p53RE-bla HCT-116 cell line (AID 743292); further: nearly all actives have a fitted effect of over 55% in size
# In short: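 After plating at 4,000 cells per well and a 5 h rest at 37 C, HCT-116 cells carrying p53RE-bla received test chemicals in DMSO. Sixteen hours later at 37 C, CellTiter-Glo was added and luminescence recorded following 30 min at room temperature.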
# [9] = qHTS assay for cell viability of HEK293 cells (AID 743288); settings: ATP luminescence (CellTiter-Glo), 18 h, stronger effect = lower value; further: nearly all actives have a fitted effect of over 50% in size
# In short: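 Parental HEK293 cells, 2,000 per well, preincubated at least 5 h at 37 C, then exposed to compounds in DMSO for 18 h at 37 C. Viability by CellTiter-Glo ATP luminescence after 30 min at room temperature.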
# [10] = qHTS assay for small molecule antagonists of the retinoid-related orphan receptor gamma (ROR-gamma) signaling pathway - cell viability counter screen (AID 720652; active means well fitted curve in the direction sought with a large enough effect in the repeat runs; an effect the other way counts as inactive or inconclusive;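 further: CHO reporter cells with doxycycline-induced ROR-gamma expression; series mostly up to about 92 µM; compound exposure lasted 16 hr before ATP read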)
# In short: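 CHO cells carrying TET-inducible ROR and RORE-luciferase reporter, plated 5 hr, then dosed with compound plus doxycycline. After 16 hr at 37 C, viability read as intracellular ATP by CellTiter-Glo luminescence.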
smiles,measurement,setting,value
CCN(CC)CCCC(C)Nc1c2ccc(Cl)cc2nc2ccc(OC)cc12 (stereo not given),outcome,[1],inactive
same,outcome,[2],inactive
same,outcome,[3],inactive
same,outcome,[4],inactive
same,Potency,[5],3.16 µM (active) and 1 µM (active)
CCCCCCCCCCCCCCCC(=O)NCCO,outcome,[1],inactive
same,outcome,[2],inactive
same,outcome,[3],inactive
same,outcome,[4],inactive
same,max response,[5],-1.98% and 26.2%
CC1=C(CC(=O)O)c2cc(F)ccc2/C1=C\c1ccc(S(C)=O)cc1 (stereo not given),outcome,[1],inactive
same,outcome,[2],inactive
same,outcome,[3],inactive
same,outcome,[4],inactive
same,max response,[5],-9.81% and 32%
O=C1N=C(O)CN1/N=C/c1ccc(-c2ccc([N+](=O)[O-])cc2)o1,outcome,[1],inactive
same,outcome,[2],inactive
same,outcome,[3],inactive
same,outcome,[4],inactive
same,max response,[5],4.07% and 20.9%
CC(C)(C)[C@]1(O)CCN2C[C@H]3c4ccccc4CCc4cccc(c43)[C@@H]2C1,outcome,[1],inactive
same,outcome,[2],inactive
same,outcome,[3],inactive
same,outcome,[4],inactive
same,max response,[5],13.6% and 4.8%
Nc1cc(=O)[nH]c(N)n1,outcome,[1],inactive
same,outcome,[2],inactive
same,outcome,[3],inactive
same,outcome,[4],inactive
same,max response,[5],-11.1% and 4.42%
CN(C)CCCN1c2ccccc2CCc2ccccc21,outcome,[1],inactive
same,outcome,[6],inactive
same,max response,[7],-13.3%
same,Potency,[8],inactive
CC1=C(CC(=O)O)c2cc(F)ccc2/C1=C\c1ccc(S(C)(=O)=O)cc1,outcome,[1],inactive
same,outcome,[2],inactive
same,outcome,[3],inactive
same,outcome,[4],inactive
CC(C(O)c1ccc(O)cc1)N1CCC(Cc2ccccc2)CC1 (stereo not given),outcome,[1],inactive
same,outcome,[2],inactive
same,outcome,[3],inactive
same,outcome,[4],inactive
same,Potency,[5],2.82 µM (active)
OCCN1CCN(CCCN2c3ccccc3Sc3ccc(Cl)cc32)CC1,outcome,[1],inactive
same,outcome,[2],inactive
same,outcome,[3],inactive
same,outcome,[4],inactive
CNCC(O)c1ccc(O)c(O)c1 (stereo not given),outcome,[1],inactive
same,outcome,[2],inactive
same,outcome,[3],inactive
same,outcome,[4],inactive
COCCOC(=O)C1=C(C)NC(C)=C(C(=O)OC/C=C/c2ccccc2)C1c1cccc([N+](=O)[O-])c1 (stereo not given),outcome,[1],inactive
same,outcome,[2],inactive
same,outcome,[3],inactive
same,outcome,[4],inactive
same,max response,[5],2.31% and 20.4%
CCN(CC)CCNC(=O)c1cc(Cl)c(N)cc1OC,outcome,[1],inactive
same,outcome,[2],inactive
same,outcome,[3],inactive
same,outcome,[4],inactive
same,max response,[5],-1.62%
CC(CN1c2ccccc2Sc2ccccc21)N(C)C (stereo not given),outcome,[1],inactive
same,outcome,[6],inactive
same,max response,[7],-20.1%
same,outcome,[2],inactive
same,outcome,[3],inactive
same,outcome,[4],inactive
same,max response,[9],-10.5%
CC(C)C(=O)c1c(C(C)C)nn2ccccc12,outcome,[1],inactive
same,outcome,[2],inactive
same,outcome,[3],inactive
same,outcome,[4],inactive
same,max response,[5],-11.3% and 12.6%
Cc1cc2nc3c(=O)[nH]c(=O)nc-3n(C[C@H](O)[C@H](O)[C@H](O)CO)c2cc1C,outcome,[6],inactive
same,Potency,[10],inactive
same,max response,[7],0.335%
same,max response,[5],33.2% and 6.89%
same,max response,[9],-6.02%
same,Potency,[8],inactive
CN(C)CCOC(C)(c1ccccc1)c1ccccn1 (stereo not given),outcome,[6],inactive
same,max response,[7],-11.9%
same,outcome,[2],inactive
same,outcome,[3],inactive
same,outcome,[4],inactive
same,max response,[5],7.8%
same,max response,[9],-4.19%
same,Potency,[8],inactive
Cc1cccc(Nc2cc(Cl)nc(SCC(=O)O)n2)c1C,outcome,[6],inactive
same,max response,[7],-4.18%
same,max response,[5],-1.09%
same,max response,[9],-9.34%
same,Potency,[8],inactive
CSc1ccc2c(c1)C(N1CCN(C)CC1)Cc1ccccc1S2 (stereo not given),outcome,[1],inactive
same,outcome,[3],inactive
same,outcome,[4],inactive
same,Potency,[5],12.6 µM (active)
O=C1c2c(O)cccc2Cc2cccc(O)c21,outcome,[6],inactive
same,Potency,[10],inactive
same,max response,[7],-0.576%
same,max response,[5],12%
same,max response,[9],-1.66%
same,Potency,[8],inactive
O=C1O[C@H]([C@@H](O)CO)C(O)=C1O,outcome,[6],inactive
same,Potency,[10],inactive
same,max response,[7],26.8% and 1.51%
same,max response,[5],-4.25% and 24.7%
same,max response,[9],-2.8% and 5.16%
same,Potency,[8],inactive
Cc1cc(CC(=O)O)n(C)c1C(=O)c1ccc(Cl)cc1,outcome,[6],inactive
same,Potency,[10],inactive
same,max response,[7],-9.23%
same,max response,[5],5.09% and -10.7%
same,max response,[9],2.85%
same,Potency,[8],inactive
CC[C@H]1CN2CCc3cc(OC)c(OC)cc3[C@@H]2C[C@@H]1C[C@H]1NCCc2cc(OC)c(OC)cc21,outcome,[2],inactive
same,outcome,[3],inactive
same,outcome,[4],inactive
O=c1[nH]c(=O)c2[nH]c(=O)[nH]c2[nH]1,max response,[5],19.7% and 9.73%
CCCCC(CC)COC(=O)c1ccccc1O (stereo not given),outcome,[6],inactive
same,max response,[7],-10.2%
same,max response,[5],10.2%
same,max response,[9],-7.63%
same,Potency,[8],inactive
COC(=O)C1=C(C)NC(C)=C(C(=O)OC)C1c1ccccc1[N+](=O)[O-],max response,[7],-20.5%
same,outcome,[2],inactive
same,outcome,[3],inactive
same,outcome,[4],inactive
same,max response,[5],13.4% and 13.1%
CC1=C(/C=C/C(C)=C/C=C/C(C)=C/C(=O)O)C(C)(C)CCC1,max response,[7],-2.09% and 3.64%
same,outcome,[2],inactive
same,outcome,[3],inactive
same,outcome,[4],inactive
same,max response,[5],12.7% and 23.7%
same,max response,[9],-2.27% and -2.67%
same,Potency,[8],inactive
